# Where “and” joins values, the source holds several entries; their conditions need not be identical. Identical values can stand only once. Records with an inconclusive call do not appear. Where a call stands in place of a potency, no number is given. A structure can be active in one record and inactive in another. Calls of active or inactive are those of the source. Unless noted, calls follow the shape of the full dose curve.
# Assay: qHTS assay to identify small molecule antagonists of the sonic hedgehog signaling (Shh) pathway (AID 1259369); also: nearly all actives have a fitted effect of over 45% in size
# Settings: NIH/3T3 Gli1-Luc reporter, Shh antagonist, luminescence 24 h; series mostly up to 92.4 µM
# In short: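 Gli1 transcriptional reporter (firefly Luc) in NIH/3T3 background, conditioned-medium activated. 24hr exposure, luminescence endpoint.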
# Potency is read from the fitted curve at half-maximal effect.
SMILES,Potency,"activity change, negative = inhibition"
CC1COc2c(N3CCN(C)CC3)c(F)cc3c(=O)c(C(=O)O)cn1c23 (centres undefined),inactive,–
CCc1ccc(C(c2ccc(CC)cc2)C(Cl)Cl)cc1,inactive,–
O=C(O)CP(=O)(O)O,inactive,–
CCn1cc(C(=O)O)c(=O)c2cc(F)c(N3CCNC(C)C3)c(F)c21 (centres undefined),inactive,–
c1ccc2c(c1)-c1cccc3c1c-2cc1ccccc13,inactive and 545 nM (active),–
NC(N)=Nc1nc(CSCC/C(N)=N/S(N)(=O)=O)cs1,inactive,–
NCCO,inactive and 15.4 µM (active),–
CCCCCCCCCCCCCC[P+](CCCC)(CCCC)CCCC,24.2 nM (active) and 61.1 nM (active),–
O=C(O)c1cn(-c2ccc(F)cc2)c2cc(N3CCNCC3)c(F)cc2c1=O,inactive,–
CCCCC/C=C/CC1CC(=O)OC1=O (centres undefined),inactive,–
CCCC(=O)c1ccccc1,inactive,–
Cc1cc(C2(c3cc(C)c(O)cc3C)OS(=O)(=O)c3ccccc32)c(C)cc1O,inactive,–
O=C(OCc1ccccc1)c1ccc(O)cc1,43.3 µM (active) and inactive,–
CCC(C)(Oc1ccc(C2(c3ccc(OC(C)(CC)C(=O)O)cc3)CCCCC2)cc1)C(=O)O (centres undefined),inactive,–
CCc1cc(C(C)(C)C)c(O)c(C(C)(C)C)c1,inactive,–
CC(=O)CC(C)=O,inactive,–
NCCCCCC(=O)O,inactive,–
NNCCc1ccccc1,inactive,–
Nc1nc2ccccc2[nH]1,inactive,–

SMILES,Potency,"activity change, negative = inhibition"
O=C(Oc1ccccc1)c1ccccc1O,inactive and 54.5 µM (active),–
CC(C)(c1ccccc1)c1ccc(Nc2ccc(C(C)(C)c3ccccc3)cc2)cc1,inactive,–
NC(N)=NC(=O)Cc1c(Cl)cccc1Cl,inactive,–
CC1=CC(=O)c2ccccc2C1=O,24.3 µM (active) and 16.8 µM (active),–
COc1cc(C(=S)N2CCOCC2)ccc1O,inactive,–
CCCNC(C)C(=O)Nc1ccccc1C (centres undefined),inactive,–
CC(=O)O[C@]1(C(C)=O)CC[C@H]2[C@@H]3C[C@H](C)C4=CC(=O)CC[C@]4(C)[C@H]3CC[C@@]21C,19.3 µM (active),–
NC(Cc1ccc(Cl)cc1)C(=O)O (centres undefined),–,23.4% [at 0.349 µM] (inactive)
O=C1CC2(CCCC2)CC(=O)N1CCCCN1CCN(c2ncccn2)CC1,19.3 µM (active) and inactive,–
Cc1ccc(-c2cc(C(F)(F)F)nn2-c2ccc(S(N)(=O)=O)cc2)cc1,21.6 µM (active) and 13.7 µM (active) and inactive,–
CC(=O)CC(=O)Nc1ccc2[nH]c(=O)[nH]c2c1,inactive,–
c1ccc2cc3c(ccc4ccccc43)cc2c1,inactive,–
Cc1c(O)cccc1C(=O)N[C@@H](CSc1ccccc1)[C@H](O)CN1C[C@H]2CCCC[C@H]2C[C@H]1C(=O)NC(C)(C)C,8.41 µM (active) and 29.8 µM (active),–
O=C(O)c1cccc(C(=O)O)c1,inactive,–
CCN1CCCC1CNC(=O)c1cc(S(=O)(=O)CC)c(N)cc1OC (centres undefined),inactive,–
CCC[C@H](N[C@@H](C)C(=O)N1[C@H](C(=O)O)C[C@@H]2CCCC[C@@H]21)C(=O)OCC,inactive,–
CCCCCCCCCCCCc1ccccc1O,67.7 µM (active) and 34.4 µM (active),–
CC(C)(C)NCC(O)c1cc(O)cc(O)c1 (centres undefined),inactive,–

# Assay: qHTS assay to identify small molecule agonists of the androgen receptor (AR) signaling pathway in the presence of an antagonist - cell viability counter screen (AID 1259379; active = well fitted cell-killing curve with a large enough effect in the repeat runs; also: nearly all actives have a fitted effect of over 25% in size;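 as to activity change, negative = cytotoxicity: MDA-kb2 human breast cancer cells carrying an MMTV luciferase reporter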)
# Settings: MDA-kb2 viability, CellTiter-Fluor, 16 h; series mostly up to 92.4 µM
# In short: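 Counter screen for cell viability run in parallel with the AR agonist-mode luciferase assay. MDA-kb2 cells were co-treated with nilutamide (3.0uM final) and compounds, then incubated 16 hr at 37C, and CellTiter-Fluor fluorescence was measured.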
SMILES,Potency,"activity change, negative = cytotoxicity"
CC1COc2c(N3CCN(C)CC3)c(F)cc3c(=O)c(C(=O)O)cn1c23 (centres undefined),inactive,–
CCc1ccc(C(c2ccc(CC)cc2)C(Cl)Cl)cc1,inactive,–
O=C(O)CP(=O)(O)O,inactive,–
CCn1cc(C(=O)O)c(=O)c2cc(F)c(N3CCNC(C)C3)c(F)c21 (centres undefined),inactive,–
c1ccc2c(c1)-c1cccc3c1c-2cc1ccccc13,inactive,–
NC(N)=Nc1nc(CSCC/C(N)=N/S(N)(=O)=O)cs1,inactive,–
NCCO,inactive,–
CCCCCCCCCCCCCC[P+](CCCC)(CCCC)CCCC,19.2 µM (active) and 15.4 µM (active),–
O=C(O)c1cn(-c2ccc(F)cc2)c2cc(N3CCNCC3)c(F)cc2c1=O,inactive,–
CCCCC/C=C/CC1CC(=O)OC1=O (centres undefined),inactive,–
CCCC(=O)c1ccccc1,inactive,–
Cc1cc(C2(c3cc(C)c(O)cc3C)OS(=O)(=O)c3ccccc32)c(C)cc1O,54.5 µM (active) and 27.3 µM (active),–
O=C(OCc1ccccc1)c1ccc(O)cc1,inactive,–
CCC(C)(Oc1ccc(C2(c3ccc(OC(C)(CC)C(=O)O)cc3)CCCCC2)cc1)C(=O)O (centres undefined),inactive,–
CCc1cc(C(C)(C)C)c(O)c(C(C)(C)C)c1,inactive,–
CC(=O)CC(C)=O,inactive,–
NCCCCCC(=O)O,inactive,–
NNCCc1ccccc1,inactive,–
Nc1nc2ccccc2[nH]1,inactive,–

SMILES,Potency,"activity change, negative = cytotoxicity"
O=C(Oc1ccccc1)c1ccccc1O,inactive,–
CC(C)(c1ccccc1)c1ccc(Nc2ccc(C(C)(C)c3ccccc3)cc2)cc1,inactive,–
NC(N)=NC(=O)Cc1c(Cl)cccc1Cl,inactive,–
CC1=CC(=O)c2ccccc2C1=O,43.3 µM (active),–
COc1cc(C(=S)N2CCOCC2)ccc1O,inactive,–
CCCNC(C)C(=O)Nc1ccccc1C (centres undefined),inactive,–
CC(=O)O[C@]1(C(C)=O)CC[C@H]2[C@@H]3C[C@H](C)C4=CC(=O)CC[C@]4(C)[C@H]3CC[C@@]21C,inactive,–
NC(Cc1ccc(Cl)cc1)C(=O)O (centres undefined),–,4.35% [at 0.35 µM] (inactive)
O=C1CC2(CCCC2)CC(=O)N1CCCCN1CCN(c2ncccn2)CC1,inactive,–
Cc1ccc(-c2cc(C(F)(F)F)nn2-c2ccc(S(N)(=O)=O)cc2)cc1,inactive,–
CC(=O)CC(=O)Nc1ccc2[nH]c(=O)[nH]c2c1,inactive,–
c1ccc2cc3c(ccc4ccccc43)cc2c1,inactive,–
Cc1c(O)cccc1C(=O)N[C@@H](CSc1ccccc1)[C@H](O)CN1C[C@H]2CCCC[C@H]2C[C@H]1C(=O)NC(C)(C)C,53 µM (active) and 23.7 µM (active),–
O=C(O)c1cccc(C(=O)O)c1,inactive,–
CCN1CCCC1CNC(=O)c1cc(S(=O)(=O)CC)c(N)cc1OC (centres undefined),inactive,–
CCC[C@H](N[C@@H](C)C(=O)N1[C@H](C(=O)O)C[C@@H]2CCCC[C@@H]21)C(=O)OCC,inactive,–
CCCCCCCCCCCCc1ccccc1O,61.1 µM (active),–
CC(C)(C)NCC(O)c1cc(O)cc(O)c1 (centres undefined),inactive,–

# Reference: PubChem BioAssay (Tox21)
